This is an account of results in PubChem BioAssay.

Assay [1] deals with transactivating tegument protein VP16 (Human herpesvirus 1). Briefly: VP16 transactivation reporter inhibitors, counter-screen for SRC2 inhibitor project, cell-based, luminescence, single concentration (AID 652007). The settings on record: cell-based VP16 transactivation luciferase reporter, at 8.9 µM, stronger effect = higher value. For orientation: The purpose of a counterscreen is to sort out artefacts and off-target activity.

The target in assay [2] is Nuclear receptor coactivator 2 (Homo sapiens) (UniProt Q15596). Briefly: SRC2 coactivator transcriptional activity inhibitors, confirmation, cell-based, luminescence, HEK293, triplicate (AID 652008;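 active = mean inhibition above 46.5%, the solvent-only control mean plus 3 SD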;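 also: 0% = DMSO-treated cells and 100% = Gossypol at 36 µM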). The settings on record: HEK293 GAL4-SRC2 luciferase reporter, at 8.9 µM, stronger effect = higher value. On the technique in general: Reporter assays use an easily measured gene product as a stand-in for the process of interest.

Unmarked numbers belong to inactive results. Calls of active or inactive are those of the source. Rule as the data show it, unless noted: active = inhibition above about 36%; inactive = the rest.

Sequence of Nuclear receptor coactivator 2 (Homo sapiens) (Q15596 whole entry, looked up, the tested form may be a part): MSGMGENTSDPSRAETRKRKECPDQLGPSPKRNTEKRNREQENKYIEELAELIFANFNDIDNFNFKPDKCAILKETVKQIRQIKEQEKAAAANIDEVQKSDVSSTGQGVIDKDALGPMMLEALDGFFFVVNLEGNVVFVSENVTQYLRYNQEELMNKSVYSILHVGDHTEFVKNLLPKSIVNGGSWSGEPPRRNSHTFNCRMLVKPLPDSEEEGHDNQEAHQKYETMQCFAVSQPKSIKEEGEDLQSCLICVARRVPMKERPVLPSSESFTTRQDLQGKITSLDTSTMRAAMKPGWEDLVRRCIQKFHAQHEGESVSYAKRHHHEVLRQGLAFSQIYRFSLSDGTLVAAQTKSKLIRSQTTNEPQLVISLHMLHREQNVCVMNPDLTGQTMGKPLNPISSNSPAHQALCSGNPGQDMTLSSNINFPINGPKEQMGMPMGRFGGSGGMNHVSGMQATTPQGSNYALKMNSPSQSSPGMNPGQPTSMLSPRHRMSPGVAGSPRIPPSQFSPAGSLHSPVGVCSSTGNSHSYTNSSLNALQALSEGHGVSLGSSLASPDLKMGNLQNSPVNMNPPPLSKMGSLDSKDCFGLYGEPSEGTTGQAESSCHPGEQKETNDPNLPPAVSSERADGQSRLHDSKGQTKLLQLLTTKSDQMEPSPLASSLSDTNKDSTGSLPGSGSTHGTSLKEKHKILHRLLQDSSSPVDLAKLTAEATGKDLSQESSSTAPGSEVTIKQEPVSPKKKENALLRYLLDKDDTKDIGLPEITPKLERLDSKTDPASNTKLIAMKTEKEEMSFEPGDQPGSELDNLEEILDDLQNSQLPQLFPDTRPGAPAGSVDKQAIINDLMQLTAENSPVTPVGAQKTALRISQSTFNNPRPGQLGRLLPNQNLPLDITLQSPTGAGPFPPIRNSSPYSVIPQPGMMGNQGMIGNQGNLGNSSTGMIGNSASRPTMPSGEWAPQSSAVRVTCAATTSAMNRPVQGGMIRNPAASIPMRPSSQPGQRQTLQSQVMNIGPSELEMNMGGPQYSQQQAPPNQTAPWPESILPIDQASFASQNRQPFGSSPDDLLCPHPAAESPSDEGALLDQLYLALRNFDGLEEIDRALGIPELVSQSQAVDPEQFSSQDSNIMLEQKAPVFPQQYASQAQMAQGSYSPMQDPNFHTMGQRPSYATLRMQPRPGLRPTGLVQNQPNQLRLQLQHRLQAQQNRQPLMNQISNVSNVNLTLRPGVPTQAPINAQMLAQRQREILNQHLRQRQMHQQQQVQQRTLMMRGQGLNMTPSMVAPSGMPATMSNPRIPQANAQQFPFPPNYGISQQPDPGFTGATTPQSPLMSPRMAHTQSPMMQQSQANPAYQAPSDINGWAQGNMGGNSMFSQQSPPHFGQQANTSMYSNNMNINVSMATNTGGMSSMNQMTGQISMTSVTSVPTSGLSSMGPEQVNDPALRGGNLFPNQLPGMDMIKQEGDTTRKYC

Usually inhibition stands for the change of the read-out against control, counted positive when it falls. With `Cc1[nH]nc(-c2cccnc2)c1N=NN(C)C`, the inhibition is 10.9% in assay [1] and 41.1% in assay [2].
For `O=S(=O)(C/C(=C/CO)S(=O)(=O)c1ccccc1)c1ccccc1`, in that order: 79.3% (active) and 67% (active).
Consider `N#CCCN(C(=O)COC(=O)C1CCN(S(=O)(=O)c2ccccc2C(F)(F)F)CC1)c1ccccc1`, for which the results for the inhibition in assay [1] and in assay [2] were 0.12% and 11.1%, respectively.
For `CCOc1ccc(CN2CCNC(=O)C2CC(=O)NCCc2cnccn2)cc1` (stereo unspecified), the inhibition was 10.4% in assay [1] and -23.9% in assay [2].
For `COC(=O)COc1ccc(-c2nccc(-c3ccccn3)n2)cc1`, in that order: 16.9% and 73.4% (active).
For `CCOC(=O)c1ccc(-c2ccc(N3C(c4cccc(OC)c4)=Cc4ccc(F)cc4C3CC(C)=O)cc2)cc1F` (stereo unspecified), in that order: -0.77% and 21.3%.
For `CCOC(=O)c1c(NC(=O)C2=COCCO2)sc2c1CCN(C(=O)OC)C2`, in that order: 3.45% and 8.72%.
`COc1ccc(-c2nc3ccccn3c2NC2CCCCC2)cc1SC1CCCCC1`: the values for the inhibition in assay [1] and in assay [2] were 17.4% and -1.51%, respectively.
On to `O=C(N/N=C/c1ccc([N+](=O)[O-])o1)c1cc2ccccc2o1`, for which the inhibition in assay [1] was 21.6%; in assay [2], 56.4% (active).
For `COc1cc2ncnc(NCc3ccc4c(c3)OCO4)c2cc1OC`, in that order: 7.59% and -5.74%.
On to `CCCCc1ccc(S(=O)(=O)N/N=C(/C)c2ccncc2)cc1`, for which the results for the inhibition in assay [1] and in assay [2] were 30.5% and 68.7% (active), respectively.
For `COc1ccc(CN2CCN(Cc3ccc(C(F)(F)F)cc3)CC2)cc1`, in that order: 10.7% and 22.6%.
Take `CC(=O)Nc1c([N+](=O)[O-])cc(C)c(Cl)c1[N+](=O)[O-]`: the results for the inhibition in assay [1] and in assay [2] were -10.7% and 3.8%, respectively.
For `C=CS(=O)(=O)N(Cc1ccc(F)cc1)C(=C)C(=O)OC`, in that order: 33.7% and -13.2%.
For the compound `COCCn1c(SCC(=O)/C=C2\N(C)c3ccccc3C2(C)C)nnc1-c1ccncc1`, the inhibition in assay [1] was -4.56%; in assay [2], 8%.
For the compound `Cc1ccc(NCc2nnc(SCC(=O)c3ccccc3)n2Cc2ccco2)c(C)c1`, the inhibition in assay [1] was -11.6%; in assay [2], -16.7%.
For `CCOC(=O)C1=C[C@@H](C(C)(C)C)N(S(=O)(=O)c2ccc(C)cc2)[C@H]1c1ccc(Cl)c(Cl)c1`, in that order: 7.53% and 17.4%.
`Cc1ccc(NC(=O)COC(=O)C2=NN(c3ccccc3)C(=O)CC2)c(Br)c1`: the inhibition in assay [1] was -16.2%; in assay [2], -37.9%.
In the same order, the values of `Cc1onc(C(=O)N2CCC(Cc3ccccc3)CC2)c1[N+](=O)[O-]` are -1.3% and 5.37%.
For `COCc1cc(N2CCN(C(=O)OC(C)(C)C)C[C@H]2C)ccc1N1CCS(=O)(=O)CC1`, in that order: 5.52% and 33.9%.
On to `COc1ccc(NC(=O)COc2coc(CN3CCN(c4ccccc4)CC3)cc2=O)cc1`, for which the inhibition was -6.47% in assay [1] and -1.96% in assay [2].
For `C[C@@H]1CNCCN1c1ccc(N2CCN(Cc3ccccc3)[C@@H](C)C2)c(C#N)c1`, the inhibition in assay [1] was 15.5%; in assay [2], 17.3%.
`COc1cccc(NC(=O)Nc2nnc(CC(=O)NCc3ccccc3)s2)c1`: the inhibition is -17.5% in assay [1] and 24.5% in assay [2].
With `Cc1cccc(Nc2nc(NCc3ccco3)c3ccccc3n2)c1`, the inhibition in assay [1] was 25.1%; in assay [2], 33.9%.
In the same order, the values of `O=C(COC(=O)c1cccc(F)c1)Nc1cccc(S(=O)(=O)N2CCCCC2)c1` are 1.01% and 2.48%.
With `O=C(Nc1ccc2nc3n(c(=O)c2c1)CCCCC3)c1c(F)ccc([N+](=O)[O-])c1F`, the inhibition in assay [1] is 83% (active); in assay [2], 75.5% (active).
In the case of `Nc1cccc(-c2cc3ccccc3oc2=O)c1`, the figures for the inhibition in assay [1] and in assay [2] were 22.1% and 56.9% (active), respectively.
`CCOc1cc(NC(=S)NCc2ccco2)c(OCC)cc1NC(=O)CC`: the values for the inhibition in assay [1] and in assay [2] were -10.4% and -9.88%, respectively.
Consider `COc1cccc(N2C(=O)CC(NNC(=O)c3cccs3)C2=O)c1` (stereo unspecified), for which the inhibition is -15.3% in assay [1] and -23.7% in assay [2].
Take `NC(=O)C1CCN(CCS(=O)(=O)c2ccc(Cl)cc2)CC1`: the inhibition was -1.09% in assay [1] and -24.6% in assay [2].
On to `CN(c1ccc(F)cc1)S(=O)(=O)c1ccc(Cl)c(C(=O)Nc2ccncc2)c1`, for which the inhibition in assay [1] was -3.83%; in assay [2], 26.5%.
In the same order, the values of `COc1ccc(C(=O)c2ccc(CC(=O)O)s2)cc1` are 29.4% and 43.1%.
For `C=CCc1c(C)nc(SC(C)C)[nH]c1=O`, in that order: 0.2% and -25.4%.
Consider `CCN(CC)Cc1nc2c(c(=O)[nH]1)C(CC)(CC)Cc1ccccc1-2`, for which the inhibition in assay [1] is -14.9%; in assay [2], 6.86%.
In the same order, the values of `CCN(CC)S(=O)(=O)c1ccc(Cl)c(NC(=O)COc2ccc(OC)cc2[N+](=O)[O-])c1` are -24.3% and -28.8%.
In the same order, the values of `CC(C)(CN1CCC(Cc2ccccc2)CC1)NS(=O)(=O)c1ccccc1` are 13.9% and 32.5%.
For `CC[n+]1cccc(-c2nc3ccccc3s2)c1`, in that order: 9.34% and 13%.
For `O=C(CCc1nnc(-c2ccc(-c3ccccc3)cc2)o1)NCCc1ccccn1`, the inhibition in assay [1] is 14.7%; in assay [2], 54% (active).
Take `C[C@@H]1C[C@H]2O[C@@H]2/C=C\C=C\C(=O)Cc2cc(O)cc(O)c2C(=O)O1`: the inhibition was 34.7% in assay [1] and 15.2% in assay [2].
For `Cc1cccc(NS(=O)(=O)c2ccc(C)c(C(=O)NC3CCN(Cc4ccccc4)CC3)c2)c1`, the inhibition in assay [1] is 8.2%; in assay [2] it was 6.89%.
For `CCN1C=CC(=C2C(=O)c3ccccc3C2=O)C=C1`, in that order: 42.3% (active) and 58.6% (active).
Regarding `COn1c2c(c3c4nonc4ccc31)CCCC2`, the inhibition in assay [1] is 0.98%; in assay [2] it was 18.7%.
As to `COc1ccc(-c2csc3ncnc(NCCO)c23)cc1`, the inhibition in assay [1] is 3.39%; in assay [2], 47.1% (active).
